# Laboratory results taken from PubChem BioAssay (NCI).
# Compounds without any hit were thinned out: in the full panel of roughly 83,000, 20% have a hit.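 Note: values are percent growth. 100 is the growth of untreated cells, values between 100 and 0 indicate rising inhibition; between -100 and 0 indicates cell death.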 Unmarked numbers belong to inactive results. Activity calls are given as the source filed them.
# Test system: SK-MEL-2 melanoma
# Experiment: NCI-60 one-dose screen, 48 h (100 = growth as untreated, 0 = no growth, -100 = all killed)
# Details: 10 µM unless noted
# Description: Growth inhibition of the SK-MEL-2 human tumor cell line is measured as a screen for anti-cancer activity. Cells are grown in 96 well plates and exposed to the test compound for 48 hours. Compounds are tested at a single concentration, which is 10^-5 M for most compounds. The reported endpoint is percent growth (GI% or GIPRCNT), where numbers from 0 - 100% represent growth inhibition, and numbers from -100% - 0 represent cell death. For example, a value of 40 represents 60% growth inhibition. A value of 0 means no net growth occurred over the course of the experiment. A value of -40 indicates 40% of cells at the beginning of the experiment died by the end of the experiment. A value of -100 means all cells are dead at the end of the experiment.
# NCI-60 Human Tumor Cell Lines Screen was performed using the standard one-dose NCI protocol, which is described in more detail at https://dtp.cancer.gov/discovery_development/nci-60/default.htm.
# Compounds with GIPRCNT values below 10 were considered active. Activity score was based on GIPRCNT using the following formula: […]
# Score is 0 for GIPRCNT values of 100 or above, 50 for GIPRCNT values of 0, and 100 for GIPRCNT values of -100.
row,Compound,growth
1,N#Cc1cccc(CN2CCC3=C(C2)C(=O)N(Cc2ccc(Cl)cc2)C2=NCCN23)c1,39.5%
2,COc1ccc2c(c1)c(CC(=O)[Se]CCC#N)c(C)n2C(=O)c1ccc(Cl)cc1,9.95% (active)
3,O=C(NNc1nc2cc(F)ccc2n2c(CN3CCCC3)ccc12)c1cnccn1,46%
4,Cc1ccc(-c2nnc(SCc3ccc(O)c4ncccc34)n2-c2ccccc2)cc1,-0.952% (active)
5,NC(N)=Nc1ccc(Oc2cccc(Nc3ccc(Br)c(C(F)(F)F)c3)c2)cn1,-45.1% (active)
6,O=S(=O)(NCCNc1nccc(-n2cnc3ccccc32)n1)c1ccc(Br)cc1,108%
7,CCOC(=O)C(=O)CC(=O)N1C(=S)NC(=O)C1CC(C)C (stereo not given),111%
8,COc1ccc(/C=C(\C#N)C(=O)N2c3ccccc3Sc3ccc(SC)cc32)cc1F,96.2%
9,COc1ccccc1-n1cc(C#N)c(N)c1C(=O)c1ccc(Br)cc1,70.4%
10,c1n[nH]cc1-c1nc2ccc3[nH]ncc3c2c2c1CCCC2,-20.7% (active)
11,CN(C)CCNC(=O)c1ccc(-c2nc3ccc4[nH]ncc4c3c3c2CCC3)cc1,-22.8% (active)
12,COc1cc(-c2nnc(SCc3ccc(O)c4ncccc34)n2-c2ccccc2)cc(OC)c1OC,24.6%
13,CCn1c(SCC(=O)Nc2cccc(C(=O)/C=C/c3ccc(C)cc3)c2)nc2ccccc2c1=O,108%
14,COc1cc(-c2nn(C(C)(C)C)cc2-c2ccnc(NCCCNS(=O)(=O)c3cccc(F)c3)n2)ccc1Cl,85.8%
15,Nc1cc(F)ccc1NC(=O)c1ccc(NC(=O)C/C=C/c2cccnc2)cc1,41.3%
16,COc1ccc(-c2nc3ccc(-c4nnc(SCC(=O)Nc5ccc(C(=O)/C=C/c6ccc(Cl)cc6)cc5)o4)cc3[nH]2)cc1,111%
17,O=C1Nc2ccccc2/C1=C/c1ccc(COCC2CO2)n1-c1ccc(O)cc1 (stereo not given),101%
18,CC(C)c1ccc(NCc2cn(-c3ccc(C(=O)O)cc3)nc2-c2cc(C(F)(F)F)cc(C(F)(F)F)c2)cc1,91.8%
19,O=C(CSc1nc2ccccc2c(=O)n1-c1ccccc1)Nc1ccc(-c2nc3ccc([N+](=O)[O-])cc3[nH]2)cc1,89.5%
20,Nc1cc(-c2c[nH]c3ccc(Br)cc23)nc2cc(-c3c[nH]c4ccc(Br)cc34)nn12,-43.7% (active)

row,Compound,growth
1,COc1ccc([C@H]2c3[nH]c4ccccc4c3C[C@H]3C(=O)N(C4CCN(Cc5c(Cl)cccc5Cl)CC4)CC(=O)N23)c(OC)c1,103%
2,CC(C)(C)n1cc(-c2ccnc(NCCCNS(=O)(=O)c3cccc(F)c3)n2)c(-c2ccc(Cl)c(O)c2)n1,98.4%
3,CNC(=O)c1cc(-c2ccc(NC(=S)Nc3cc(C(F)(F)F)cc(C(F)(F)F)c3)cc2)nc2cccnc12,99.3%
4,O=C(Cn1cc(-c2ccccc2)nn1)Nc1nc(-c2ccc(Cl)cc2)cs1,103%
5,O=S(=O)(NC1c2ccccc2C[C@H]1O)c1ccc(Cl)cc1Cl (stereo not given in full),101%
6,N#Cc1cn(Cc2ccc(Cl)cc2Cl)c(C(=O)c2ccc(Br)cc2)c1N,97.9%
7,NC/C(=C/F)COc1ccc2nc(NCc3cccnc3)oc2c1,105%
8,CC/C(=C/c1c(O)cccc1OC)c1ccc2c(OC)cccc2[o+]1,107%
9,C=C=COc1cccc(/C(N)=N/C(N)=N/c2nc3ccccc3s2)c1,104%
10,COC[C@]12CCC(C)(C)C[C@H]1C1=CC[C@@H]3[C@@]4(C)CCCNC(C)(C)[C@@H]4CC[C@@]3(C)[C@]1(C)CC2,35.2%
11,CCNC(=O)N1CCc2cc(OC)c(OCCc3ccc(OC)nc3)cc2C1c1ccc(OC)cc1C (stereo not given),30.1%
12,Nc1ccccc1NC(=O)c1ccc(NC(=O)C/C=C/c2cccnc2)cc1,15.5%
13,O=c1[nH]c(Sc2sc3ccc(Cl)cc3c2CBr)nc(=S)[nH]1,7.23% (active)
14,Nc1nc(Nc2ccccc2SSc2ccccc2Nc2nc(N)nc(-c3cccc(Br)c3)n2)nc(-c2cccc(Br)c2)n1,109%
15,CCOc1cccc(-c2nc3sccn3c2-c2ccnc(S(C)(=O)=O)n2)c1,108%
16,NC(N)=Nc1ccc(Oc2cccc(Nc3ccc(Cl)cc3)c2)cn1,64.6%
17,CC1(C)[C@@H](O)CC[C@]2(C)[C@H]3CC[C@@H]4[C@H]5[C@H](C(=O)/C=C\c6ccccn6)CC[C@]5(O)CC[C@@]4(C)[C@]3(C)CC[C@@H]12,77.8%
18,c1ccc(C(c2nc3ncncc3[nH]2)N2CSc3nc4ncncc4n3C2)cc1 (stereo not given),70.5%
19,O=C(Nc1ccc(N=Cc2c(O)[nH]c3ccccc23)cc1)Nc1nccs1,62.1%
20,CCO/C=N/C1=C(C#N)C(c2ccc(OC)cc2)c2sc3c(CC)cccc3c2O1 (stereo not given),41.4%
